PHOSPHO1 inh: blocks human PHOSPHO1 phosphatase activity; AID 1565; Q8TCT1; 290,000 compounds, 1.1% hits; recombinant PHOSPHO1, absorbance phosphatase assay; inhibition, % at 13.3 µM; in the data active = inhibition above about 60%
Target sequence (Q8TCT1 whole entry, looked up): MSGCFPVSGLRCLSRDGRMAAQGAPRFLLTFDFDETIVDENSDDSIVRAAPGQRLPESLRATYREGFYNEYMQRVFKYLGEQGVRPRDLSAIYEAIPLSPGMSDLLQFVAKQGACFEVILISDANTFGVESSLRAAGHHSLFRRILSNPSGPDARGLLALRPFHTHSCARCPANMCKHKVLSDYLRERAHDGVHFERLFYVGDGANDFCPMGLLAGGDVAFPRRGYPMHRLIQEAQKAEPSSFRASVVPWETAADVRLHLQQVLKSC
GASC-1 inh: inhibitors of human GASC-1 (JMJD2C) demethylase; 330,000 compounds, 0.069% hits; GST-JMJD2C(1-420) H3K9me3 demethylation, DELFIA europium; Q9H3R0; AID 2099; inhibition, % at 2.35 µM;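 active = more than half of a compound's replicate wells show inhibition beyond 50%, single wells judged on their own value; inconclusive = some, but no more than half, of replicates pass 50% inhibition; inactive = no replicate passes 50% inhibition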;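 note: signal counts dimethyl H3K9 product captured on neutravidin plate; 0% = median of DMSO wells and 100% = 0.3 times that DMSO median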
Mot1-301 SUMO: SUMOylation pathway inhibition by Mot1-301 growth rescue. S. cerevisiae Mot1-301 growth rescue, ATP luminescence, 38.5C; percent above DMSO median, 100 means doubled. growth rescue, % at 18.8 µM. AID 2716. 320,000 compounds, 1% hits;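 active = every valid replicate shows activation above 250% relative to neutral control wells; inactive = the rest, any valid replicate at or below 250%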;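 note: OY570 slx delta 5 strain wells were the positive control but not used for scaling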
pCIP destab: p/CIP protein destabilization; F442A p/CIP-EGFP cells, EGFP fluorescence, 16 h; decrease of EGFP signal, % at 10 µM; 290,000 compounds, 0.01% hits; AID 1984;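 active = EGFP signal decrease of at least 30% at 10 µM or well 3 SD below plate mean, unless failing retest; inactive = the rest, including hits failing retest or dose response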
PvdQ inh: P. aeruginosa PvdQ acylase inhibition; purified PvdQ acylase, fluorescence plate reader; inhibition, % at 10 µM; 340,000 compounds, 0.063% hits; AID 488965; in the data active = inhibition above about 30%, passing the limit was not always enough; inconclusive = no clear call, values can overlap the other calls;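 note: 0% = vehicle neutral wells and 100% = reference inhibitor wells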
HDAC3 inh: inhibitors of human histone deacetylase 3 | recombinant HDAC3, fluorogenic peptide/trypsin coupled, fluorescence | inhibition, % at 8.3 µM | 320,000 compounds, 0.15% hits; in the data active = inhibition above about 26%, passing the limit was not always enough; inconclusive = no clear call, values can overlap the other calls
The depositor's hits bear a star; i = inactive; ? = inconclusive; · = no result given. An excerpt weighted towards active compounds, which were near 2.2% of everything screened.

SMILES	PHOSPHO1 inh	GASC-1 inh	Mot1-301 SUMO	pCIP destab	PvdQ inh	HDAC3 inh
COc1cc(/C=N/Nc2nc(N3CCCC3)nc(N3CCCC3)n2)ccc1OCc1ccccc1F	28	19	447	-3	14	-8
Cc1ccc(C2(CCNCc3ccc(N(C)C)cc3)CCOC(C(C)C)C2)cc1 (stereo not drawn)	64*	-17	-35	-8	-8	-2
C/C(=N/NC(=O)c1ccc(C)s1)c1ccncc1	-48	10	-3	0	-11	6
CCSC1=NC2(CCCCC2)Nc2sc3c(c21)CCCC3	95*	14	-4	5	8	7
CCCCCCC(=O)Nc1nc(C)c(-c2csc(Nc3ccccc3OC)n2)s1	79*	1	-20	-1	-13	8
O=S1(=O)N=C(Nc2ccc(N3CCOCC3)cc2)c2ccccc21	-42	2	5	-3	-7	?
Cc1ccc(CSCCNC(=O)c2ccc(C)cc2)cc1	62*	27	237	14	11	4
O=C/C=C/c1c(-c2ccccc2)cc2oc3ccccc3cc1-2	7	6	9	-5	-6	2
CN(C)c1ccc(/C=C2\SC(=S)N(Nc3ncc(C(F)(F)F)cc3Cl)C2=O)cc1	23	3	88	-101	7	-3
CC1C/C(=N\NC(=O)c2ccc(NS(=O)(=O)c3ccc(Br)cc3)cc2)CC(C)(C)C1 (stereo not drawn)	3	-2	6	-2	1	37*
CCc1ccc(C(=O)NNc2ccc(F)cc2F)cc1	22	12	339*	-2	-11	-1
Cc1c(Cl)c(C(=O)NNC(=S)Nc2ccc(F)cc2)nn1C	-68	2	i	-3	-13	7
Cc1ccc(N(C(C)C(=O)Nc2ccc(S(=O)(=O)N3CCOCC3)cc2)S(C)(=O)=O)cc1 (stereo not drawn)	-24	9	-19	7	5	-4
CCc1nnc(NC(=O)CCC(=O)N2CCN(c3cccc(Cl)c3)CC2)s1	26	2	-1	5	-8	-12
O=c1cc(CN2CCC(Cc3ccccc3)CC2)nc2sccn12	42	0	4	-6	-6	7
Cc1cccc2cc3c(N)c(C#N)sc3nc12	64*	-3	-16	-11	-10	2
CN1CCN(C(=O)/C(=C\c2cccnc2)NC(=O)c2cccc(Br)c2)CC1	56	-3	-6	-3	-1	11
CC(=O)Oc1ccc(/C=N/NC(=O)C2CCCN2S(=O)(=O)c2ccc(Cl)cc2)cc1 (stereo not drawn)	73*	6	-1	6	-7	4
O=C(Nc1cccnc1)NC1CCCCC1	68*	-5	-5	5	-8	-5
CC1(C)NC(=O)N(CN2C(=O)NC(C)(C)C2=O)C1=O	7	-9	-5	-4	-13	1
O=C(CC(SCCO)c1ccc2c(c1)OCO2)c1cccs1 (stereo not drawn)	83*	11	333	-7	-5	?
CNC(=O)Nc1cccc(C(F)(F)F)c1	6	2	5	-6	10	-10
CCOC(=O)C1(CCCc2ccccc2)CCN(C(=O)CCOC)CC1	15	-8	600*	14	5	-6
CC12CN3CC(C)(CN(C1)C3c1ccccc1)C2O (stereo not drawn)	-8	6	-15	-15	-2	-4
C=C(C)c1cccc(C(C)(C)NC(=O)NCc2ccncc2)c1	66*	-6	3	-12	-19	-5
SMILES	PHOSPHO1 inh	GASC-1 inh	Mot1-301 SUMO	pCIP destab	PvdQ inh	HDAC3 inh
O=C(Cn1nc(-c2ccc(Cl)cc2)c2ccccc2c1=O)NCC1CCCO1 (stereo not drawn)	9	-8	333*	-13	-2	1
CCC(C)(C)NC(=O)C(c1cccc(OC)c1OC)N(C(=O)CCC(=O)Nc1cc(C)on1)C(C)C (stereo not drawn)	16	6	15	-12	-3	2
COc1ccc(S(=O)(=O)N2CCN(C(=O)CCc3c[nH]c4ccccc34)CC2)cc1	·	·	-13	·	-14	-3
O=C(CCl)N1CCCC1c1ccc2c(c1)OCCO2 (stereo not drawn)	32	4	4	-3	-17	-6
COc1ccc(OCCCC(=O)Nc2cc(S(=O)(=O)N3CCCCC3)ccc2C)cc1	·	-13	-3	·	5	3
CCC1CCCCN1C(=S)NC(=O)c1cccc([N+](=O)[O-])c1 (stereo not drawn)	8	18	197	4	-1	-16
CN(C)c1ccc(NC(=O)c2sc(SCC(=O)Nc3nccs3)nc2N)cc1	67*	6	-1	4	2	-3
CCOc1ccccc1NC(=O)c1ccc2c(=O)n3c(nc2c1)CCCCC3	75*	2	-10	8	-6	1
COc1ccc(OCC(O)Cn2c(N)nc3c2c(=O)[nH]c(=O)n3C)cc1 (stereo not drawn)	61*	-2	9	-14	-15	0
C=CCn1c(-c2ccoc2C)n[nH]c1=S	81*	6	365	-6	5	-2
COc1ccc(/C=C(/NC(=O)c2ccco2)C(=O)Nc2ccc(C(=O)O)cc2)cc1	24	7	9	-5	-7	8
C=CCc1cc(/C=C/c2nc(O)c([N+](=O)[O-])c(=O)[nH]2)cc(OC)c1O	0	1	523*	-10	-4	3
CCCCCn1ccc(=N)cc1	93*	-10	5	-23	5	-1
O=C(CSc1nnc(-c2ccc(OC(F)F)cc2)o1)NC(=O)NCc1ccco1	74*	-8	10	-8	0	3
O=C(NNC(=O)C1CCN(c2ncccn2)CC1)c1ccncc1	1	-6	57	6	8	-1
COCCn1c(-c2ccco2)csc1=Nc1cccnc1	98*	1	-11	-2	-5	3
Cc1nc2ccc(C(C(F)(F)F)(C(F)(F)F)C(F)(F)F)cc2[nH]1	-11	-4	-1	14	-11	32*
O=C(NCCc1ccccc1)c1ccc2nc(-c3ccco3)c(-c3ccco3)nc2c1	53	4	-10	-1	-7	6
COc1ccc(N(CC(=O)NC2CCCCC2)C(=O)CCC(=O)Nc2nc(C)cs2)cc1	15	-14	27	-1	-4	-1
CC1(C)Cc2c(sc3nc(=S)[nH]c(N)c23)CO1	-46	-2	2	-6	·	-5
COc1ccc(C(c2nnnn2C(C)(C)C)N2CCN(c3nc4ccccc4s3)CC2)cc1OC (stereo not drawn)	9	-10	·	-20	-9	·
O=C1CC2(CCN(C(=O)COc3ccccc3F)CC2)Oc2ccccc21	·	4	602*	·	-7	-3
